# Results taken from the supplement of paper PMC4962491.
# Structures can show the parent of a compound that is named as a salt. ± gives the standard deviation of the averaged measurements. The full ranking holds about 1,600 compounds; the median of “mitochondrial oxygen consumption rate normalised to cell number, Z score over the library” is about 0.065, and the lowest 2% start at about -2.2. What follows is part of a selection rich in the lowest values, with near analogues and random picks from the rest.
# Test system: FaDu
# Test: mitochondrial oxygen consumption rate normalised to cell number, Z score over the library; higher = higher oxygen consumption (negative = OCR reduction)
# Conditions: treatment time 24 h; assay medium: 5 mM galactose, 5 mM pyruvate, 4 mM glutamine; 10 µM
# Description: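 Primary screen: FaDu cells were incubated 24 h with Pharmakon 1600 / TDI oncology set compounds at 2 or 10 uM. Mitochondrial-specific OCR (basal minus 2 uM antimycin A) was measured on a Seahorse XF96 in assay medium with 5 mM galactose, 5 mM pyruvate and 4 mM glutamine, then corrected for Hoechst cell number and expressed as a Z score […]. Compounds that cut cell number by >66% were excluded. Two repeats.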
row,Structure (SMILES),mitochondrial oxygen consumption rate normalised
1,CNC(=O)c1cc(Oc2ccc(NC(=O)Nc3ccc(Cl)c(C(F)(F)F)c3)cc2)ccn1,-2.31 ± 0.25
2,C#C[C@]1(OC(C)=O)CC[C@H]2[C@@H]3CCC4=CC(=NO)CC[C@@H]4[C@H]3CC[C@@]21CC (mixture of isomers),1.1 ± 0.091
3,CC(C)(C)CC(=O)OCC(=O)[C@@]1(O)CC[C@H]2[C@@H]3CCC4=CC(=O)C=C[C@]4(C)[C@H]3[C@@H](O)C[C@@]21C,-0.63 ± 0.68
4,COc1cc([C@@H]2c3cc4c(cc3[C@@H](O[C@@H]3O[C@@H]5CO[C@@H](C)O[C@H]5[C@H](O)[C@H]3O)[C@H]3COC(=O)[C@H]23)OCO4)cc(OC)c1O [Etoposide],-0.0499 ± 0.023
5,COc1cc([C@@H]2c3cc4c(cc3[C@@H](O[C@@H]3O[C@@H]5CO[C@@H](c6cccs6)O[C@H]5[C@H](O)[C@H]3O)[C@H]3COC(=O)[C@H]23)OCO4)cc(OC)c1O,-3.75 ± 0.66
6,COc1cc([C@@H]2c3cc4c(cc3[C@@H](O[C@@H]3O[C@@H]5CO[C@@H](C)O[C@H]5[C@H](O)[C@H]3O)[C@H]3COC(=O)[C@H]23)OCO4)cc(OC)c1O,-1.53 ± 0.61
7,Nc1c2ccccc2nc2ccccc12,-1.9 ± 0.35
8,Nc1ccc2cc3ccc(N)cc3nc2c1,-2.55 ± 0.27
9,Cc1ccc2c(Br)cc(Br)c(OC(=O)c3ccccc3)c2n1,-2.31 ± 0.47
10,O=C(OOC(=O)c1ccccc1)c1ccccc1,0.517 ± 0.52
11,O=C(Oc1cccc2cccnc12)c1ccccc1,-0.0234 ± 0.66
12,CCCCCCCCCCCCCCCC[N+](C)(C)CCN(Cc1ccc(OC)cc1)c1ncccn1,-2.13 ± 0.31
13,CO/N=C1\C[C@]2(C[C@@H]3C[C@@H](C/C=C(\C)C[C@@H](C)/C=C/C=C4\CO[C@@H]5[C@H](O)C(C)=C[C@@H](C(=O)O3)[C@]45O)O2)O[C@H](/C(C)=C/C(C)C)[C@H]1C,-0.513 ± 0.34
14,Cc1cccc(C)c1NC(=O)c1ccccc1C(=O)O,-0.418 ± 1.1
15,CCCCC(CC)CCC(CC(C)C)OS(=O)(=O)O (configuration not stated),0.745 ± 1.4
16,O.O.O=C([O-])CN(CCN(CC(=O)[O-])CC(=O)O)CC(=O)O.[Na+].[Na+],1.52 ± 0.75
17,CC1(C)S[C@@H]2[C@H](NC(=O)Cc3ccccc3)C(=O)N2[C@H]1C(=O)O,-0.601 ± 0.075
18,COC(=O)Nc1nc2cc(C(=O)c3ccc(F)cc3)ccc2[nH]1,0.265 ± 0.4
19,CC(C)(C)NC[C@H](O)c1ccc(O)c(CO)c1,0.0168 ± 0.31
20,C[n+]1c2cc(N)ccc2cc2ccc(N)cc21,-4.5 ± 0.35
21,C=CCCCCCCCCC(=O)O,1.2 ± 0.61
22,Cc1c(C)c2c(c(C)c1O)CCC(C)(CCCC(C)CCCC(C)CCCC(C)C)O2 (stereo not drawn) [alpha-TOCHOPHEROL],-0.681 ± 0.38

row,Structure (SMILES),mitochondrial oxygen consumption rate normalised
1,CC(=O)OCC(=O)[C@@]12OC(C)(C)O[C@@H]1C[C@H]1[C@@H]3C[C@H](F)C4=CC(=O)C=C[C@]4(C)[C@@]3(F)[C@@H](O)C[C@@]12C,0.605 ± 0.52
2,CN[C@H]1CC[C@@H](c2ccc(Cl)c(Cl)c2)c2ccccc21,-0.618 ± 0.057
3,OC[C@H]1O[C@@H](n2cnc3c2N=CNC[C@H]3O)C[C@@H]1O [Pentostatin],0.38 ± 0.31
4,C[C@@H]1O[C@@H]1P(=O)(O)O,0.794 ± 0.12
5,C=CCNC(N)=S,0.218 ± 1.4
6,Oc1c(Br)cc(Br)c2cccnc12,-1.77 ± 0.19
7,CCOc1ccc2nc3cc(N)ccc3c(N)c2c1,-3.35 ± 0.25
8,CCOc1ccc2nc(S(N)(=O)=O)sc2c1,-0.459 ± 0.36
9,CN(Cc1cc(Br)cc(Br)c1N)C1CCCCC1,0.728 ± 0.24
10,NNCCc1ccccc1,-0.3 ± 0.16
11,CO[C@H]1/C=C/O[C@@]2(C)Oc3c(C)c(O)c4c(O)c(c5c(nc6cc(C)ccn65)c4c3C2=O)NC(=O)/C(C)=C\C=C\[C@H](C)[C@H](O)[C@@H](C)[C@@H](O)[C@@H](C)[C@H](OC(C)=O)[C@@H]1C,0.795 ± 0.38
12,Cc1ccc(Nc2nccc(N(C)c3ccc4c(C)n(C)nc4c3)n2)cc1S(N)(=O)=O [Pazopanib HCl],-0.379 ± 0.45
13,OCC(S)CS (configuration not stated),-0.239 ± 0.68
14,N=C(N)c1ccc(N=NNc2ccc(C(=N)N)cc2)cc1,-0.185 ± 0.46
15,N=C(N)c1ccc(OCCCCCOc2ccc(C(=N)N)cc2)cc1,-3.01 ± 0.078
16,CCCCOc1ccc(C(=O)CCN2CCCCC2)cc1,-0.0802 ± 0.69
17,CC1CCN(CCCC(=O)c2ccc(F)cc2)CC1,-0.602 ± 0.36
18,CCCCC/C=C/CCC(=O)N[C@H]1[C@H](Oc2c3cc4cc2Oc2ccc(cc2Cl)[C@@H](O[C@@H]2O[C@H](CO)[C@@H](O)[C@H](O)[C@H]2NC(C)=O)[C@@H]2NC(=O)[C@H](NC(=O)[C@@H]4NC(=O)[C@H]4NC(=O)C(Cc5ccc(c(Cl)c5)O3)NC(=O)[C@H](N)c3ccc(O)c(c3)Oc3cc(O)cc4c3)c3ccc(O)c(c3)-c3c(OC4O[C@H](CO)[C@@H](O)[C@H](O)[C@@H]4O)cc(O)cc3[C@@H](C(=O)O)NC2=O)O[C@H](CO)[C@@H](O)[C@@H]1O (some centres not stated) [TEICOPLANIN [A(2-1) shown]],1.41 ± 0.64
19,COCCCOc1cc(C[C@@H](C[C@H](N)[C@@H](O)C[C@H](C(=O)NCC(C)(C)C(N)=O)C(C)C)C(C)C)ccc1OC,0.624 ± 0.066
20,Nc1ncnc2c1ncn2[C@@H]1O[C@H](CO)[C@@H](O)[C@@H]1O,0.868 ± 0.46
21,Cc1ccccc1N1C(=O)c2cc(S(N)(=O)=O)c(Cl)cc2NC1C (configuration not stated),0.24 ± 0.2
22,CCCSc1ccc2[nH]c(NC(=O)OC)nc2c1,0.883 ± 0.12

row,Structure (SMILES),mitochondrial oxygen consumption rate normalised
1,O=C1c2c(O)cc(CO)cc2C(OC2OC(CO)C(O)C(O)C2O)c2cccc(OC3OC(CO)C(O)C(O)C3O)c21 (configuration not stated) [CASANTHRANOL [cascaroside A shown]],-0.942 ± 0.28
2,C[C@H](Cn1cnc2c(N)ncnc21)OCP(=O)(O)O,0.449 ± 0.26
3,CCC1=C(C)CN(C(=O)NCCc2ccc(S(=O)(=O)NC(=O)N[C@H]3CC[C@H](C)CC3)cc2)C1=O,0.0168 ± 0.78
4,Cc1c(-c2cnccn2)ssc1=S,-0.416 ± 0.25
5,Cc1nccnc1N1CCCCC1,0.47 ± 0.26
6,CC(=O)NC(Cc1ccccc1)C(=O)O (configuration not stated),0.121 ± 0.33
7,C[Se]CC[C@H](N)C(=O)O,0.623 ± 0.23
8,CC(=O)OCC(=O)[C@@]1(O)[C@H](OC(C)=O)C[C@H]2[C@@H]3CCC4=CC(=O)C=C[C@]4(C)[C@@]3(F)[C@@H](O)C[C@@]21C,0.894 ± 0.33
9,CS(=O)(=O)CCNCc1ccc(-c2ccc3ncnc(Nc4ccc(OCc5cccc(F)c5)c(Cl)c4)c3c2)o1 [Lapatinib Ditosylate],-0.0282 ± 1.2
10,O.O.O.O.O=C([O-])CC(O)(CC(=O)[O-])C(=O)[O-].[Li+].[Li+].[Li+],-0.228 ± 1.6
11,CC1(C)[C@H](C(=O)O)N2C(=O)C[C@H]2S1(=O)=O,0.32 ± 0.83
12,Nc1c2c(nc3ccccc13)CCCC2,1.05 ± 0.93
13,CCCCCCc1ccc(O)cc1O.Nc1c2ccccc2nc2ccccc12,-2.93 ± 0.2
14,CCCCCCc1ccc(O)cc1O,0.48 ± 0.24
15,O=C(O)c1cc(-c2ccccc2)nc2ccccc12,0.349 ± 0.05
16,Oc1c(Cl)cc(Cl)cc1Sc1cc(Cl)cc(Cl)c1O,6.804 ± 0.06
17,Oc1c(Cl)cc(Cl)c(Cl)c1Cc1c(O)c(Cl)cc(Cl)c1Cl,-6.031 ± 0.028
18,O=C(Nc1cc(Cl)cc(Cl)c1O)c1c(O)c(Cl)cc(Cl)c1Cl,1.06 ± 0.89
19,O=C(NCc1ccccc1)OCCO,1.42 ± 0.86
20,CCCCC(CC)COc1ccc(-c2nc(-c3ccc(OC)cc3)nc(-c3ccc(OCC(CC)CCCC)cc3O)n2)c(O)c1 (configuration not stated),0.282 ± 0.45
21,Cc1ccccc1OCC(O)CO (configuration not stated),-0.432 ± 0.61
22,O=C1C(O)=C(O)C(=O)C(O)=C1O,0.611 ± 0.72

row,Structure (SMILES),mitochondrial oxygen consumption rate normalised
1,Cc1oc(=O)oc1CN1CCN(c2cc3c(cc2F)c(=O)c(C(=O)O)c2n3C(C)S2)CC1 (configuration not stated),0.0314 ± 0.4
2,NC(=O)CCCCC1CCSS1 (configuration not stated),1.43 ± 0.3
3,CCN[C@@H]1C[C@H](N)[C@@H](O[C@H]2OC(CN)=CC[C@H]2N)[C@H](O)[C@H]1O[C@H]1OC[C@](C)(O)[C@H](NC)[C@H]1O,1.16 ± 0.38
4,O=C1/C(=C/c2cccs2)CCC/C1=C\c1cccs1,0.0645 ± 0.73
5,CC(C)n1c(/C=C/C(O)CC(O)CC(=O)O)c(-c2ccc(F)cc2)c2ccccc21 (configuration not stated),-1.03 ± 0.072
6,CC(=O)[C@@]1(O)CC[C@H]2[C@@H]3C=C(Cl)C4=CC(=O)[C@@H]5C[C@@H]5[C@]4(C)[C@H]3CC[C@@]21C,-0.129 ± 1.6
7,Cc1cc(/C=C/c2ccc3cc(N(C)C)ccc3[n+]2C)c(C)n1-c1ccccc1,-5.57 ± 0.19
8,COc1cc2/c(=N/c3ccc(Br)cc3F)nc[nH]c2cc1OCC1CCN(C)CC1 [vandetanib],0.909 ± 1.7
9,CCN(CC)C(=O)c1cccnc1,-0.362 ± 0.74
10,OCc1ccccc1O[C@@H]1O[C@H](CO)[C@@H](O)[C@H](O)[C@H]1O,0.956 ± 0.64
11,O=C(c1ccc(OCCN2CCCCC2)cc1)c1c(-c2ccc(O)cc2)sc2cc(O)ccc12,-0.0851 ± 0.4
12,O=C(c1ccc(OCCN2CCCCC2)cc1)c1c(-c2ccc(O)cc2)sc2cc(O)ccc12 [Raloxifene HCl],-0.567 ± 1.1
13,COc1ccc(-n2nc(CCC(=O)N(C)O)cc2-c2ccc(Cl)cc2)cc1,-0.88 ± 0.44
14,FC(F)(Cl)C(F)(F)Cl,0.262 ± 0.59
15,CC12CCC(CC1=O)C2(C)C (configuration not stated),0.477 ± 0.051
16,C/C(=C\c1csc(C)n1)[C@@H]1C[C@@H]2O[C@]2(C)CCC[C@H](C)[C@H](O)[C@@H](C)C(=O)C(C)(C)[C@@H](O)CC(=O)N1 [Ixabepilone],-0.637 ± 0.14
17,OC[C@H]1O[C@@H](O[C@@H]2[C@@H](CO)OC(O)(CO)[C@H]2O)[C@H](O)[C@@H](O)[C@H]1O (mixture of isomers),1.09 ± 0.68
18,CN(C)CC(c1ccc(O)cc1)C1(O)CCCCC1 (configuration not stated),0.524 ± 0.65
19,S=C=Nc1ccc(N=C=S)cc1,0.759 ± 0.026
20,CC(=O)O[C@H]1C(=O)[C@@]2(C)[C@H]([C@H](OC(=O)c3ccccc3)[C@]3(O)C[C@H](OC(=O)[C@H](O)[C@@H](NC(=O)c4ccccc4)c4ccccc4)C(C)=C1C3(C)C)[C@]1(OC(C)=O)CO[C@@H]1C[C@@H]2O [Paclitaxel],-0.326 ± 0.26
21,CC(=O)O[C@H]1C(=O)[C@@]2(C)[C@H]([C@H](OC(=O)c3ccccc3)[C@]3(O)C[C@H](OC(=O)[C@H](O)[C@@H](NC(=O)c4ccccc4)c4ccccc4)C(C)=C1C3(C)C)[C@]1(OC(C)=O)CO[C@@H]1C[C@@H]2O,0.221 ± 0.61
